This is an account of results in PubChem BioAssay (NCI).

Among the test systems are NCI-H23 lung; NCI-H226 lung; NCI-H322M lung; HOP-62 NSCLC; NCI-H460 lung; HOP-92 NSCLC; NCI-H522 lung; A549/ATCC NSCLC; 786-0 renal; COLO 205 colon.
What all share (test): NCI-60 one-dose screen, 48 h (100 = growth as untreated, 0 = no growth, -100 = all killed)
Holding throughout (details): 10 µM unless noted

About 83,000 compounds went through this panel and 20% of them were active in at least one assay; those are over-represented in the sample as a whole.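 Results are percent growth after 48 hours of single-concentration exposure. 100 means growth as in untreated cells, lower positive values show inhibition; negative values down to -100 show cell death.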 Unmarked numbers belong to inactive results. Active and inactive are the calls of the source. The calls were made as follows: active = growth percent below 10; inactive = the rest.

In the case of `C=C1CC[C@@H]2[C@](C)(COC(C)=O)[C@H](OC(C)=O)CC[C@@]2(C)[C@@H]1CC(Sc1ccccc1)C1=CCOC1=O` (stereo not given in full), the growth in the experiment on NCI-H23 lung was 24.5%; with NCI-H226 lung, -9.88% (active); in the experiment with NCI-H322M lung it was 67.1%; with HOP-62 NSCLC, -18.2% (active); in the experiment on NCI-H460 lung, 21.7%; with HOP-92 NSCLC it was 24.5%. Also, the growth is -80.6% (active) in the experiment with NCI-H522 lung, 26.6% in the experiment with A549/ATCC NSCLC, -31.2% (active) in the experiment on 786-0 renal and -68.1% (active) in the experiment with COLO 205 colon.

Consider `C=C(C)[C@@H]1CC[C@]2(C)[C@H](CC=C3[C@@H]4[C@H](C)[C@@H](C)CC[C@]4(CO)CC[C@]32C)[C@@]1(C)CCCN`, for which the growth was 60.9% with NCI-H23 lung; 84.5% with NCI-H226 lung; 43.7% in the experiment on NCI-H322M lung; -63.1% (active) in the experiment on HOP-62 NSCLC; -81.9% (active) in the experiment with NCI-H460 lung; 4.6% (active) with HOP-92 NSCLC. Also, the growth with NCI-H522 lung was -41.8% (active); in the experiment with A549/ATCC NSCLC, -31.6% (active); in the experiment on 786-0 renal, 39.3%; in the experiment on COLO 205 colon, -57.2% (active).

For the molecule `CC(C)(C)[Si](C)(C)O[C@H]1C(=O)C=CN2CC=C[C@@H]12`, the growth in the experiment with NCI-H23 lung was 93.3% [100 µM]; in the experiment with NCI-H226 lung, 94.4% [100 µM]; in the experiment on NCI-H322M lung it was 104% [100 µM]; in the experiment on HOP-62 NSCLC it was 111% [100 µM]; with NCI-H460 lung, 103% [100 µM]; with HOP-92 NSCLC it was 93.9% [100 µM]. In addition, the growth was 91.7% [100 µM] in the experiment with NCI-H522 lung, 110% [100 µM] in the experiment on A549/ATCC NSCLC, 105% [100 µM] in the experiment with 786-0 renal and 122% [100 µM] in the experiment on COLO 205 colon.

Turning to `COC(=O)c1cc(-c2ccccc2)[nH]c1N/N=C/c1c(Cl)cccc1Cl`, the growth in the experiment on NCI-H23 lung was 14.2%; with NCI-H226 lung, 37.9%; with NCI-H322M lung, 34.6%; in the experiment on HOP-62 NSCLC, -28.2% (active); with NCI-H460 lung it was -3.25% (active); with HOP-92 NSCLC it was 10.5%. In addition, the growth was -41.9% (active) in the experiment with NCI-H522 lung, 21.7% in the experiment on A549/ATCC NSCLC, 9.31% (active) with 786-0 renal and 12.5% in the experiment with COLO 205 colon.

For `CCCCOC(=O)OCc1cc(=O)c(O)co1`, the growth in the experiment on NCI-H23 lung is 95.3%; in the experiment on NCI-H226 lung it was 94.3%; in the experiment with NCI-H322M lung, 94.1%; in the experiment on HOP-62 NSCLC, 109%; in the experiment on NCI-H460 lung it was 101%; in the experiment with HOP-92 NSCLC, 107%. The growth was 91.1% in the experiment on NCI-H522 lung, 102% in the experiment on A549/ATCC NSCLC, 98.6% with 786-0 renal and 111% with COLO 205 colon.

For `Cc1ccc2c(n1)C(=O)c1[nH]c3ccccc3c1C2=O`, the growth was -33.8% (active) in the experiment with NCI-H23 lung; 55.7% in the experiment on NCI-H226 lung; 31.8% in the experiment on NCI-H322M lung; 39.5% in the experiment with HOP-62 NSCLC; -50.6% (active) in the experiment on NCI-H460 lung; 78% with HOP-92 NSCLC. The growth with NCI-H522 lung was 59.7%; with A549/ATCC NSCLC, -14.4% (active); in the experiment with 786-0 renal, 78.1%; in the experiment on COLO 205 colon it was 23.9%.

As to `COc1cc(-c2nc3cc(Cl)c(Cl)cc3[nH]2)ccc1OCC(=O)N=Nc1c(O)[nH]c2ccc([N+](=O)[O-])cc12`, the growth with NCI-H23 lung was 84.3%; in the experiment with NCI-H226 lung, 92.9%; in the experiment with NCI-H322M lung, 112%; in the experiment on HOP-62 NSCLC, 88.7%; in the experiment with NCI-H460 lung, 102%; in the experiment on HOP-92 NSCLC it was 84.2%. For the same molecule, the growth in the experiment on NCI-H522 lung was 89.6%; in the experiment on A549/ATCC NSCLC, 114%; with 786-0 renal, 92.1%; with COLO 205 colon, 78.5%.

For `CN(Cc1ccc(C(F)(F)F)cc1)CC(O)C(=O)Nc1ccc(Cl)cc1` (stereo not given), the growth in the experiment on NCI-H23 lung is -50.9% (active); with NCI-H226 lung, 51.8%; with NCI-H322M lung, 42.4%; in the experiment on HOP-62 NSCLC, -37.8% (active); with NCI-H460 lung, 18.3%; in the experiment on HOP-92 NSCLC it was -0.362% (active). Moreover, the growth is -51.4% (active) with NCI-H522 lung, 19.6% in the experiment on A549/ATCC NSCLC, -48.4% (active) in the experiment with 786-0 renal and -68.6% (active) with COLO 205 colon.

For `COc1ccccc1NC(=O)Cn1cc(CN2CCN(c3ccnc4cc(Cl)ccc34)CC2)nn1`, the growth is 89.2% with NCI-H23 lung; 84.7% in the experiment on NCI-H226 lung; 95.1% in the experiment on NCI-H322M lung; 86.2% with HOP-62 NSCLC; 96.3% with NCI-H460 lung; 61.8% in the experiment with HOP-92 NSCLC. In addition, the growth was 86.8% in the experiment on NCI-H522 lung, 91% in the experiment on A549/ATCC NSCLC, 99% in the experiment with 786-0 renal and 101% with COLO 205 colon.

Regarding `CC1(C)CCC(S(=O)(=O)c2ccc3c(c2)/C(=N\O)c2cc(S(=O)(=O)N4CCC(O)(c5cccc(C(F)(F)F)c5)CC4)ccc2-3)CC1`, the growth in the experiment with NCI-H23 lung was -48.7% (active); in the experiment on NCI-H226 lung it was -55.9% (active); in the experiment on NCI-H322M lung, -38.5% (active); in the experiment on HOP-62 NSCLC, -92.1% (active); in the experiment on NCI-H460 lung, -84.5% (active); in the experiment with HOP-92 NSCLC it was -36% (active). The growth in the experiment with NCI-H522 lung was -81.4% (active); in the experiment with A549/ATCC NSCLC it was -83.9% (active); with 786-0 renal, -87.3% (active); in the experiment with COLO 205 colon, -90% (active).

For the molecule `COc1ccc(-c2nnc(-c3ccc4c(c3)nc(-c3ccncc3)n4C3CCCCC3)o2)cc1`, the growth with NCI-H23 lung is 72.8%; with NCI-H226 lung, 63.6%; in the experiment on NCI-H322M lung it was 82%; with HOP-62 NSCLC, 67.7%; with NCI-H460 lung, 73.7%; in the experiment with HOP-92 NSCLC, 44.8%. The growth with NCI-H522 lung was 61.4%; with A549/ATCC NSCLC, 59.2%; with 786-0 renal, 66.3%; in the experiment with COLO 205 colon, 59.2%.

Consider `O=C(c1ccccc1)C1C(=O)N2C(=S)N(c3ccccc3)C(=O)C2C1c1ccc(Cl)cc1` (stereo not given), for which the growth in the experiment with NCI-H23 lung is 88.2%; in the experiment on NCI-H226 lung, 74.5%; in the experiment with NCI-H322M lung, 94.6%; in the experiment with HOP-62 NSCLC, 93.4%; with NCI-H460 lung it was 86.8%; in the experiment on HOP-92 NSCLC, 91.3%. Moreover, the growth in the experiment with NCI-H522 lung is 94%; in the experiment on A549/ATCC NSCLC, 101%; in the experiment with 786-0 renal, 100%; in the experiment on COLO 205 colon, 112%.

On to `O=C(Nc1cc(Cl)ccc1O)c1ccc(Nc2ccnc(C(F)(F)F)c2)cc1`, for which the growth with NCI-H23 lung was 9.34% (active); in the experiment with NCI-H226 lung, 52.1%; in the experiment with NCI-H322M lung it was 61.7%; with HOP-62 NSCLC, 46.3%; with NCI-H460 lung, 7.25% (active); with HOP-92 NSCLC, 86%. The growth in the experiment with NCI-H522 lung was 23.7%; with A549/ATCC NSCLC, 36.5%; in the experiment on 786-0 renal, 49%; in the experiment with COLO 205 colon, 87.9%.
